Reference: PubChem BioAssay AID1159580 (chemical genetic matrix, 2015)
Where “and” joins values, the source holds several entries; their conditions need not be identical. Equal values may be shown once. Out of some 5,500 compounds screened, about 2,000 (36%) were called active. Roughly 18% stayed inconclusive and do not appear here. This is one part of the list. A number with no mark means an inactive call. No stated cut-off is given here; in the data, active means normalized growth mostly below about 0.91 (no sharp cut-off); inconclusive means no clear call, values can overlap the other calls; inactive means mostly above about 0.92.

Assay: chemical genetic growth profiling, strain panel (AID 1159580);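 further: tested at 20 µM; growth read once vehicle control cultures reached saturation at 30 °C; 1 = growth at the plate median or of vehicle wells; lower values mean less growth of the strain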
Settings: S. cerevisiae deletion strains, growth OD

## CC(C)CCCC(C)C1CCC2C3C[C@@H](O)[C@@]4(O)C[C@@H](O)CC[C@]4(C)C3CC[C@]12C (stereo partly drawn)
Locus YAL013W, strain DEP1, active compounds read low
  normalized growth: 1.01
Locus YAL021C, strain ccr4, active compounds read low
  normalized growth: 0.951
Locus YAL026C, strain drs2, active compounds read low
  normalized growth: 0.843 (active)
Locus YAL030W, strain snc1, active compounds read low
  normalized growth: 0.988
Locus YBL061C, strain skt5, active compounds read low
  normalized growth: 0.986
Locus YBR009C, strain hhf1, active compounds read low
  normalized growth: 0.972
Locus YBR021W, strain FUR4, active compounds read low
  normalized growth: 1.06
Locus YBR023C, strain chs3, active compounds read low
  normalized growth: 0.994
Locus YBR171W, strain sec66, active compounds read low
  normalized growth: 1.01
Locus YBR229C, strain ROT2, active compounds read low
  normalized growth: 1.06
Locus YBR231C, strain swc5, active compounds read low
  normalized growth: 1.01
Locus YBR279W, strain paf1, active compounds read low
  normalized growth: 1.03
Locus YCL011C, strain gbp2, active compounds read low
  normalized growth: 0.997
Locus YCL016C, strain dcc1, active compounds read low
  normalized growth: 0.984
Locus YCL029C, strain bik1, active compounds read low
  normalized growth: 1.04
Locus YCL061C, strain MRC1, active compounds read low
  normalized growth: 0.966
Locus YCL069W, strain vba3, active compounds read low
  normalized growth: 0.984
Locus YCR088W, strain abp1, active compounds read low
  normalized growth: 1
Locus YDL005C, strain med2, active compounds read low
  normalized growth: 0.996
Locus YDL035C, strain GPR1, active compounds read low
  normalized growth: 1.06
Locus YDL040C, strain nat1, active compounds read low
  normalized growth: 1.01
Locus YDL074C, strain BRE1, active compounds read low
  normalized growth: 1.08
Locus YDL101C, strain DUN1, active compounds read low
  normalized growth: 1.03
Locus YDL134C, strain PPH21, active compounds read low
  normalized growth: 0.985
Locus YDL185W, strain tfp1, active compounds read low
  normalized growth: 1.02
Locus YDL192W, strain arf1, active compounds read low
  normalized growth: 0.999
Locus YDR001C, strain nth1, active compounds read low
  normalized growth: 1
Locus YDR069C, strain doa4, active compounds read low
  normalized growth: 0.992
Locus YDR101C, strain arx1, active compounds read low
  normalized growth: 1.03
Locus YDR137W, strain rgp1, active compounds read low
  normalized growth: 0.493 (active)
Locus YDR150W, strain NUM1, active compounds read low
  normalized growth: 1.03
Locus YDR162C, strain NBP2, active compounds read low
  normalized growth: 1.03
Locus YDR195W, strain ref2
  normalized growth: 1.04
Locus YDR297W, strain sur2, active compounds read low
  normalized growth: 0.986
Locus YDR318W, strain mcm21, active compounds read low
  normalized growth: 1.02
Locus YDR334W, strain swr1, active compounds read low
  normalized growth: 1
Locus YDR335W, strain msn5, active compounds read low
  normalized growth: 1
Locus YDR388W, active compounds read low
  normalized growth: 1.01
Locus YDR392W, strain spt3, active compounds read low
  normalized growth: 0.82
Locus YDR502C, strain sam2, active compounds read low
  normalized growth: 1.02
Locus YEL003W, strain gim4, active compounds read low
  normalized growth: 0.974
Locus YEL037C, strain rad23, active compounds read low
  normalized growth: 1
Locus YEL061C, strain CIN8 (second series), active compounds read low
  normalized growth: 0.999
Locus YER015W, strain faa2, active compounds read low
  normalized growth: 0.987
Locus YER016W, strain bim1, active compounds read low
  normalized growth: 0.994
Locus YER110C, active compounds read low
  normalized growth: 1.03
Locus YER111C, strain swi4, active compounds read low
  normalized growth: 0.987
Locus YER155C, strain BEM2 (second series), active compounds read low
  normalized growth: 0.972
Locus YER155C, strain BEM2, active compounds read low
  normalized growth: 1
Locus YER167W, strain BCK2, active compounds read low
  normalized growth: 1.04
Locus YFR010W, strain ubp6, active compounds read low
  normalized growth: 1
Locus YGL078C, strain dbp3, active compounds read low
  normalized growth: 1.02
Locus YGL086W, strain mad1, active compounds read low
  normalized growth: 1.01
Locus YGL167C, strain pmr1, active compounds read low
  normalized growth: 1
Locus YGL173C, strain kem1, active compounds read low
  normalized growth: 0.992
Locus YGL227W, strain vid30, active compounds read low
  normalized growth: 1
Locus YGL240W, strain doc1, active compounds read low
  normalized growth: 1.02
Locus YGL248W, strain PDE1, active compounds read low
  normalized growth: 1.02
Locus YGL253W, strain hxk2, active compounds read low
  normalized growth: 0.996
Locus YGR078C, strain PAC10, active compounds read low
  normalized growth: 1
Locus YGR135W, strain pre9, active compounds read low
  normalized growth: 0.99
Locus YGR252W, strain gcn5, active compounds read low
  normalized growth: 0.993
Locus YHR013C, strain ard1, active compounds read low
  normalized growth: 1
Locus YHR027C, strain rpn1, active compounds read low
  normalized growth: 0.991
Locus YHR030C, strain SLT2, active compounds read low
  normalized growth: 1.02 and 1.06
Locus YHR079C, strain IRE1 (second series), active compounds read low
  normalized growth: 1.01
Locus YHR079C, strain IRE1, active compounds read low
  normalized growth: 1.04
Locus YHR094C, strain hxt1, active compounds read low
  normalized growth: 1.02
Locus YHR129C, strain ARP1, active compounds read low
  normalized growth: 1.03
Locus YHR142W, strain chs7, active compounds read low
  normalized growth: 1.02
Locus YHR200W, strain rpn10, active compounds read low
  normalized growth: 1.02
Locus YIL066C, strain RNR3, active compounds read low
  normalized growth: 1.02
Locus YIL073C, strain SPO22, active compounds read low
  normalized growth: 1.04
Locus YIL125W, strain kgd1, active compounds read low
  normalized growth: 1.02
Locus YIR030C, strain dcg1, active compounds read low
  normalized growth: 1.01
Locus YJL092W, strain hpr5, active compounds read low
  normalized growth: 1.01
Locus YJL095W, strain BCK1 (second series), active compounds read low
  normalized growth: 0.998
Locus YJL095W, strain BCK1, active compounds read low
  normalized growth: 0.981 and 1.05
Locus YJL115W, strain asf1, active compounds read low
  normalized growth: 0.994
Locus YJL129C, strain trk1, active compounds read low
  normalized growth: 1.01
Locus YJL134W, strain LCB3, active compounds read low
  normalized growth: 1.03
Locus YJL154C, strain vps35, active compounds read low
  normalized growth: 1
Locus YJL164C, strain tpk1, active compounds read low
  normalized growth: 0.99
Locus YJL166W, strain qcr8, active compounds read low
  normalized growth: 0.98
Locus YJL168C, strain set2, active compounds read low
  normalized growth: 1.01
Locus YJL187C, strain SWE1 (second series), active compounds read low
  normalized growth: 1.02
Locus YJL187C, strain SWE1, active compounds read low
  normalized growth: 1
Locus YJR043C, strain POL32, active compounds read low
  normalized growth: 1.03
Locus YJR066W, strain TOR1, active compounds read low
  normalized growth: 1.01
Locus YKL009W, strain mrt4, active compounds read low
  normalized growth: 0.971
Locus YKL068W, active compounds read low
  normalized growth: 1.01
Locus YKL085W, strain MDH1 (second series), active compounds read low
  normalized growth: 1.01
Locus YKL085W, strain MDH1, active compounds read low
  normalized growth: 1.01
Locus YKL160W, strain elf1, active compounds read low
  normalized growth: 0.998
Locus YKR001C, strain vps1, active compounds read low
  normalized growth: 1.05
Locus YKR026C, strain gcn3, active compounds read low
  normalized growth: 1
Locus YKR091W, strain srl3, active compounds read low
  normalized growth: 1
Locus YLL001W, strain dnm1, active compounds read low
  normalized growth: 0.949
Locus YLL026W, active compounds read low
  normalized growth: 0.995
Locus YLL041C, strain sdh2, active compounds read low
  normalized growth: 1
Locus YLR027C, strain aat2, active compounds read low
  normalized growth: 0.989
Locus YLR039C, strain RIC1, active compounds read low
  normalized growth: 0.777
Locus YLR058C, strain SHM2, active compounds read low
  normalized growth: 1.02
Locus YLR102C, strain apc9, active compounds read low
  normalized growth: 1.01
Locus YLR113W, strain HOG1, active compounds read low
  normalized growth: 1.06
Locus YLR221C, strain rsa3, active compounds read low
  normalized growth: 0.976
Locus YLR258W, strain gsy2, active compounds read low
  normalized growth: 0.975
Locus YLR262C, strain YPT6 (second series), active compounds read low
  normalized growth: 0.502 (active)
Locus YLR262C, strain YPT6, active compounds read low
  normalized growth: 0.78
Locus YLR268W, strain sec22, active compounds read low
  normalized growth: 1.05
Locus YLR320W, strain mms22, active compounds read low
  normalized growth: 0.941
Locus YLR330W, strain CHS5, active compounds read low
  normalized growth: 1
Locus YLR342W, strain FKS1 (second series), active compounds read low
  normalized growth: 1.03
Locus YLR342W, strain FKS1, active compounds read low
  normalized growth: 0.986
Locus YLR357W, strain rsc2, active compounds read low
  normalized growth: 1.01
Locus YLR370C, strain arc18, active compounds read low
  normalized growth: 1
Locus YLR371W, strain rom2, active compounds read low
  normalized growth: 1.02
Locus YLR384C, strain iki3, active compounds read low
  normalized growth: 0.979
Locus YLR418C, strain cdc73, active compounds read low
  normalized growth: 1.03
Locus YML016C, strain PPZ1, active compounds read low
  normalized growth: 1.05
Locus YML032C, strain rad52, active compounds read low
  normalized growth: 0.977
Locus YML120C, strain ndi1, active compounds read low
  normalized growth: 0.996
Locus YML124C, strain tub3, active compounds read low
  normalized growth: 1.02
Locus YMR058W, strain fet3, active compounds read low
  normalized growth: 0.996
Locus YMR078C, strain ctf18, active compounds read low
  normalized growth: 1.02
Locus YMR125W, strain sto1, active compounds read low
  normalized growth: 1.02
Locus YMR129W, active compounds read low
  normalized growth: 0.989
Locus YMR205C, strain PFK2, active compounds read low
  normalized growth: 0.954
Locus YMR223W, strain ubp8, active compounds read low
  normalized growth: 1
Locus YMR231W, strain pep5, active compounds read low
  normalized growth: 0.99
Locus YMR307W, strain GAS1, active compounds read low
  normalized growth: 1.06
Locus YNL067W, strain RPL9B, active compounds read low
  normalized growth: 1.02
Locus YNL071W, strain lat1, active compounds read low
  normalized growth: 0.999
Locus YNL153C, strain GIM3, active compounds read low
  normalized growth: 1.02
Locus YNL183C, strain NPR1, active compounds read low
  normalized growth: 0.992
Locus YNL209W, strain ssb2, active compounds read low
  normalized growth: 0.994
Locus YNL233W, strain BNI4, active compounds read low
  normalized growth: 1
Locus YNL248C, strain rpa49, active compounds read low
  normalized growth: 0.98
Locus YNL250W, strain rad50, active compounds read low
  normalized growth: 1.02
Locus YNL271C, strain bni1, active compounds read low
  normalized growth: 1.02
Locus YNL298W, strain CLA4, active compounds read low
  normalized growth: 1.02
Locus YNL307C, strain MCK1, active compounds read low
  normalized growth: 1.02
Locus YNL322C, strain KRE1 (second series), active compounds read low
  normalized growth: 0.986
Locus YNL322C, strain KRE1, active compounds read low
  normalized growth: 1.01
Locus YNR049C, strain mso1, active compounds read low
  normalized growth: 1
Locus YNR052C, strain pop2, active compounds read low
  normalized growth: 0.996
Locus YOL012C, strain htz1
  normalized growth: 1.32
Locus YOL147C, strain pex11, active compounds read low
  normalized growth: 1.02
Locus YOR001W, strain rrp6, active compounds read low
  normalized growth: 0.977
Locus YOR061W, strain CKA2, active compounds read low
  normalized growth: 1.03
Locus YOR069W, strain VPS5, active compounds read low
  normalized growth: 1.01
Locus YOR070C, strain gyp1, active compounds read low
  normalized growth: 0.972
Locus YOR080W, strain dia2, active compounds read low
  normalized growth: 1
Locus YOR083W, strain WHI5, active compounds read low
  normalized growth: 0.983
Locus YOR106W, strain vam3, active compounds read low
  normalized growth: 1.04
Locus YOR136W, strain idh2, active compounds read low
  normalized growth: 1.02
Locus YOR144C, strain elg1, active compounds read low
  normalized growth: 1.02
Locus YOR184W, strain ser1, active compounds read low
  normalized growth: 1.02
Locus YOR231W, strain MKK1, active compounds read low
  normalized growth: 1.06
Locus YOR265W, strain rbl2, active compounds read low
  normalized growth: 0.993
Locus YOR270C, strain vph1, active compounds read low
  normalized growth: 1.02
Locus YOR290C, strain snf2, active compounds read low
  normalized growth: 0.994
Locus YOR316C, strain cot1, active compounds read low
  normalized growth: 1.02
Locus YPL051W, strain arl3, active compounds read low
  normalized growth: 0.956
Locus YPL078C, strain atp4, active compounds read low
  normalized growth: 0.987
Locus YPL106C, strain sse1, active compounds read low
  normalized growth: 1.01
Locus YPL240C, strain hsp82, active compounds read low
  normalized growth: 1
Locus YPL256C, strain CLN2, active compounds read low
  normalized growth: 1.05
Locus YPR119W, strain clb2, active compounds read low
  normalized growth: 1.02
Locus YPR141C, strain kar3, active compounds read low
  normalized growth: 1.02
Locus YPR163C, strain tif3, active compounds read low
  normalized growth: 1.01
Locus YPR167C, strain met16, active compounds read low
  normalized growth: 1.03
Strain wtn01, active compounds read low
  normalized growth: 1.07
